Assay results published in PubChem BioAssay (Tox21).
Results filed as inconclusive are left out. Calls of active or inactive are those of the source. The call rests on the fitted dose curve; in most records, active means well fitted curve in the direction sought with a large enough effect in the signal ratio in the repeat runs (not every such curve was filed as active); inconclusive means weak or mixed curves, or a change in a side signal; inactive means no such curve, though single readings can be large or run the other way; the % refers to the signal ratio.

Assay: qHTS assay to identify small molecule agonists of the NFkB signaling pathway (AID 1159509)
Details: NFkB-bla ME-180 cells, beta-lactamase FRET ratio, 5 h; series mostly up to 61 µM; activation: at the top concentration
Description: National Center for Advancing Translational Sciences [NCATS]
NIH Chemical Genomics Center [NCGC]
U.S. Environmental Protection Agency [EPA]
National Institutes of Environmental Health Sciences [NIEHS]
National Toxicology Program [NTP]
U.S. Food and Drug Administration [FDA]
Transcription factors and their stimulated target gene expression play pivotal roles across many cellular processes including responses to environmental stimuli. Proper regulation of associated pathways is critical to maintain cell health and function. Constitutive activation of transcription factor pathways has been implicated in tumors as it may block cellular functions such as apoptosis and lead to invasion and metastasis. One important transcription factor that stimulates gene expression in response to cytokines, UV radiation, and other stimuli is nuclear factor-kappa B (NFkB). To measure activation of the NFkB pathway, the CellSensor NFkB-bla ME-180 cell line (Life Technologies, Carlsbad, CA) that stably expresses beta-lactamase reporter gene under the regulation of a NF-kB response element was used. This assay allows measurement of the NFkB pathway activity induced by compounds in a ME-180 cell line. This system quantitates NF-kB activity using a FRET-based assay system where beta-lactamase expression disrupts FRET, allowing for fluorescent measurement of activity. This cell line has been used to screen the Tox21 10K compound library and to identify compounds that induce the NFkB pathway activity.
Tox21 Assay Protocol Summary:
NFkB-bla ME-180 cells were dispensed at 2,000 cells/6 uL of assay medium per well into black wall/clear-bottom 1536-well plates using a Multidrop Combi (ThermoFisher Scientific, Waltham, MA) dispenser. After the assay plates were incubated at 37 C and 5% CO2 for an overnight, 23 nL of compounds dissolved in DMSO, positive controls or DMSO only was transferred to the assay plate by a Pintool station (Kalypsys, San Diego, CA). The assay plates were incubated at 37 C and 5% CO2 for 5 hr. One uL of LiveBLAzer B/G FRET substrate (Life Technologies) was added using a Flying Reagent Dispenser (Aurora Discovery, San Diego, CA) and the plates were incubated at room temperature for 1.5 hr. Fluorescence intensity (405 nm excitation, 460 nm and 530 nm emissions) was measured using an Envision plate reader (PerkinElmer, Shelton, CT).
On the % scale 0 is the no-effect control and ±100 the full control effect.

| Compound | activation |
| --- | --- |
| C[C@]12CC[C@H]3[C@@H](CC=C4C[C@@H](O)CC[C@@]43C)[C@@H]1CC[C@@H]2O | -0.257% (inactive) |
| CC(Cl)(Cl)[N+](=O)[O-] | 0.0525% (inactive) |
| NC(=O)c1cc([N+](=O)[O-])cc([N+](=O)[O-])c1 | 0.512% (inactive) |
| N#CC(Cl)(Cl)Cl | 0.202% (inactive) |
| COP(N)(=S)Oc1ccccc1C(=O)OC(C)C (stereo not given) | 0.05% (inactive) |
| CC(CC(C#N)(c1ccccc1)c1ccccc1)N(C)C (stereo not given) | 0.0282% (inactive) |
| CCC/C(=N\OCC)C1=C(O)CC(CC(C)SCC)CC1=O (stereo not given) | -0.144% [at 78.8 µM] (inactive) |
| N#Cc1c(Cl)cccc1Cl | 0% (inactive) |
| CCCCOC(=O)c1ccccc1C(=O)O | 0.938% (inactive) |
| CCCCc1ccc(O)cc1 | 1.06% (inactive) |
| O=NN1CCCCC1 | -0.262% (inactive) |
| CCOC(=O)C(c1c(O)c2ccccc2oc1=O)c1c(O)c2ccccc2oc1=O | 0.105% (inactive) |
| CC(Oc1ccc(Oc2ncc(C(F)(F)F)cc2Cl)cc1)C(=O)O (stereo not given) | -0.53% (inactive) |
| Clc1ccccc1N1CCNCC1 | 1.12% (inactive) |
| CN1CCC(O)(c2ccc(F)cc2)C(C(=O)c2ccc(F)cc2)C1 (stereo not given) | 1.25% (inactive) |
| COC(=O)C1=CCCN(C)C1 | -0.0334% (inactive) |
| CC(COc1ccc(Oc2ccccc2)cc1)Oc1ccccn1 (stereo not given) | 0.416% (inactive) |
| O=C(Oc1ccc(Br)cc1)N1CCN2CCC1CC2 | 0.214% (inactive) |
| O=C(Nc1ccccc1)N(Cc1ccc(Cl)cc1)C1CCCC1 | -0.617% (inactive) |
| C#C[C@]1(O)C=C[C@H]2[C@@H]3CCC4=CC(=O)CC[C@@H]4[C@H]3CC[C@@]21CC | -0.991% (inactive) |

| Compound | activation |
| --- | --- |
| O=[N+]([O-])c1ccc2c3c(cccc13)CC2 | -0.0315% (inactive) |
| Cc1ncc2n1-c1ccc(Cl)cc1C(c1ccccc1F)=NC2 | -0.683% (inactive) |
| CC(=O)Nc1cc([As](=O)(O)O)ccc1O | -0.174% (inactive) |
| O=[N+]([O-])c1cccc(O)c1 | -0.397% [at 78.8 µM] (inactive) |
| OCCBr | 0.204% (inactive) |
| COCC(=O)N(c1c(C)cccc1C)N1CCOC1=O | -0.622% (inactive) |
| C[N+](C)=CCl | 0.485% (inactive) |
| CN1CCN(C(=O)O[C@H]2c3nccnc3C(=O)N2c2ccc(Cl)cn2)CC1 | 0.0587% (inactive) |
| CCOC(=O)CP(=O)(OCC)OCC | -0.297% (inactive) |
| CN/C(=N\[N+](=O)[O-])NCC1CCOC1 (stereo not given) | -0.743% (inactive) |
| CC(C(O)c1ccccc1)N(C)C/C=C/c1ccccc1 (stereo not given) | -0.158% (inactive) |
| C[C@@H]1CN(C2CCC(C#N)(c3ccc(F)cc3)CC2)CC[C@]1(C(=O)O)c1ccccc1 (stereo not given in full) | -0.0776% (inactive) |
| CCC(C)n1c(=O)[nH]c(C)c(Br)c1=O (stereo not given) | -0.234% (inactive) |
| CNC(=O)Oc1ccc(N(C)C)c(C)c1 | -0.834% (inactive) |
| CCCCP(CCCC)CCCC | -0.476% (inactive) |
| CC1CCC(=O)O1 (stereo not given) | 0.312% (inactive) |
| OC(Cn1cncn1)(c1ccc(F)cc1)c1ccccc1F (stereo not given) | -1.09% (inactive) |
| CNC(=O)Oc1c(C(C)(C)C)cc(C)cc1C(C)(C)C | -0.0214% (inactive) |
| CCCCC(=O)Cl | 0.746% [at 78.8 µM] (inactive) |
| O=CNC(N1CCN(C(NC=O)C(Cl)(Cl)Cl)CC1)C(Cl)(Cl)Cl (stereo not given) | -0.605% (inactive) |
